Screening results as filed in PubChem.
GALK inh: blocks human galactokinase activity; P51570; actives 0.007% (n = 270,000); Purified GALK, Kinase-Glo residual ATP luminescence; Potency, µM (series often up to 57.5 µM), for the others: at the top dose activity change, negative = inhibition, usual class: inhibitors; AID 1868; further: potency means the concentration at half of the fitted maximal effect
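ATP-depletion format; final 35 uM ATP, 100 uM D-galactose, 5 nM enzyme; pH 8.0 HEPES/Mg2+ buffer; 60 min RT; luminescence read 10 min after detection reagent.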
rTrxR1 inhibitor: rat TrxR1 inhibition; recombinant rTrxR1, NADPH fluorescence consumption, selenite substrate; Potency, µM (top dose mostly 114 µM), without a hit: at the top dose activity change, negative = inhibition, most hits filed as inhibitors; actives 1% (n = 390,000); AID 588453; O89049; further: potency means the concentration at half of the fitted maximal effect; nearly all actives have a fitted effect of over 65% in size
Target sequence (O89049 whole entry, looked up): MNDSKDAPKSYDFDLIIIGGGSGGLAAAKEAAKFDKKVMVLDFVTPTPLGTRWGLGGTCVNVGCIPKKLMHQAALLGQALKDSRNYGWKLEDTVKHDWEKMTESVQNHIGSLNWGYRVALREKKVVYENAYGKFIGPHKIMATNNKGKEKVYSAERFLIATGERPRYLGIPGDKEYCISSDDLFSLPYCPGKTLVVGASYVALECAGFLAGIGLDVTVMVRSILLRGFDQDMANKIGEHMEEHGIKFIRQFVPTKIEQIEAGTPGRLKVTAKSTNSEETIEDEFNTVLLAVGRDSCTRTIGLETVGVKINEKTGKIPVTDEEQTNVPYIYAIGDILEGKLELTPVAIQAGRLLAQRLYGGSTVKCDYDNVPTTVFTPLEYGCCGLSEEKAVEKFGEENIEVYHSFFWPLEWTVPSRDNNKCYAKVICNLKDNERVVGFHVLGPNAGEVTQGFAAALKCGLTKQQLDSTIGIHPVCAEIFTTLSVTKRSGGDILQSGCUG
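Rat TrxR1 (90 nM in the dispensed reagent) was pre-reduced with 400 uM NADPH for 5 min at room temperature, then incubated with compound for 15 min. After 400 uM selenite was added, NADPH fluorescence (Ex 340/Em 450 nm) was followed for 8 min.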
Eya2 phos inh: blocks the phosphatase activity of human Eya2 | actives 0.006% (n = 330,000) | O00167 | Potency, µM (doses to about 76.9 µM), inactives show top-dose activity, negative = inhibition, actives largely listed as inhibitors | recombinant Eya2, OMFP fluorescence dephosphorylation (OMFP is methylfluorescein phosphate) | AID 488837; further: potency means the concentration at half of the fitted maximal effect
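Eya2 (0.2 uM) preincubated 10 min at ambient with compound, then OMFP substrate added at 50 uM; 10 min reaction in 50 mM HEPES pH 7.5, 50 mM NaCl, 5 uM MgCl2, 0.05% BSA, 1 mM DTT. Fluorescence read at Ex 485/Em 525 nm.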
Six1-Eya2 inh: inhibitors of human Six1/Eya2 interaction; Q15475+O00167; AlphaScreen GST-Six1/His-Eya2 binding, biochemical; hits give low values; activity change, % (test concentration not listed); actives 0.56% (n = 360,000); AID 651725; in the data active means activity change below about -65%; inconclusive means mostly about -30% to -63%
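Compounds are tested against tagged Six1 and Eya2 proteins bridged by glutathione donor and nickel acceptor beads; after a one-hour incubation at 37 °C without light, AlphaScreen emission is recorded.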
CtBP-E1A inh: blocks the CtBP interaction with E1A; AlphaScreen GST-E1A/His-CtBP binding, 1536-well; hits give low values; activity change, % (concentration not given with the values); actives 0.49% (n = 340,000); in the data active means activity change below about -65%; inconclusive means mostly about -30% to -63%
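Steps: dispense buffer (Tris pH 8.0, NaCl 300 mM, TCEP 1 mM, BSA, Tween 20); add 5X protein mix (GST-E1A, His-CtBP, 125 nM each); pin 23 nL compound; 2 h at 37 °C, dark; add 5X beads (50 ug/mL); 1 h; read.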
TrxR1 substrate: rat thioredoxin reductase 1 substrate activity | actives 0.01% (n = 390,000) | O89049 | purified TrxR1 substrate turnover, NADPH consumption readout | Potency, µM (titrated, usually from 114 µM), for inactives: at the highest dose activity change, negative = substrate turnover; further: potency means the concentration at half of the fitted maximal effect; nearly all actives have a fitted effect of over 50% in size
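Rat TrxR1, dispensed at 90 nM, was prereduced with 400 uM NADPH (final) for 5 min at ~22 deg C, then incubated with compound 15 min before 400 uM selenite. A first-read NADPH fluorescence drop versus no-compound background flagged substrates.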
The depositor's hits bear a star; i = inactive; u = inconclusive; x = not tested or not shown; [ ] = another dose, or the depositor's remark. Hits are enriched below; roughly 1.5% of the tested compounds scored in any of these assays. Unless noted, the call rests on the fitted dose curve; in most records, active means well fitted curve in the direction sought with a large enough effect; inconclusive means small, poorly fitted or top-dose-only effect, or another doubt; inactive means no such curve, though single readings can be large; an effect the other way counts as inactive or inconclusive. On the % scale 0 is the no-effect control and ±100 the full control effect.

SMILES | GALK inh | rTrxR1 inhibitor | Eya2 phos inh | Six1-Eya2 inh | CtBP-E1A inh | TrxR1 substrate
CCOC(=O)c1c(S(=O)(=O)N2CCC(C(=O)Nc3ccc(OCC)cc3)CC2)c(C)n(C)c1C | x | -1%[57.1 µM] | x | x | x | -9%[57.1 µM]
O=C(COCc1cc(-c2ccc(F)cc2)on1)Nc1cc(Cl)cc(Cl)c1 | x | -8% | x | x | x | -10%
CC(C)(C)NC(=O)CCN(/N=C/c1ccccc1)C1=NS(=O)(=O)c2ccccc21 | 0% | 12% | -5% | u | -65* | 11%[57.1 µM]
Oc1c(Br)cc(Br)c2cccnc12 | x | 6% | x | -75* | -78* | 9%
Fc1ccc(-c2csc(-c3ccccn3)n2)cc1F | -2% | 19% | -7% | -4 | x | 4%
CCN(CC)S(=O)(=O)c1ccc(NC(=O)CSc2nnc3c(n2)[nH]c2ccccc23)cc1 | x | -3% | x | x | x | 12%
Cc1cccc(NC(=O)CSc2nnc(-c3ccco3)c(-c3ccco3)n2)c1 | -1% | 8.9µM* | -1% | u | u | -5%
Cc1ccc(C(C2C(=O)CC(C)(C)CC2=O)C2C(=O)CC(C)(C)CC2=O)s1 | -1% | 40µM* | 5% | -1 | 6 | -13%
O=C(Nc1cccc(C(=O)O)c1)/C(=C/c1cccc([N+](=O)[O-])c1)NC(=O)c1cccc(Br)c1 | x | 13% | x | 8 | 0 | 2%
COc1ccc(OCCCC(=O)Nc2nc(-c3ccccn3)cs2)cc1 | 13% | -12% | 2% | -24 | -26 | 2%
O=C1CC(c2nnc(Cc3ccccc3Cl)o2)CN1c1ccccc1 (stereo not given) | x | 7% | x | x | x | 1%
COC(=O)C(NNc1ccccc1C)(NC(=O)c1ccc(F)cc1)C(F)(F)F (stereo not given) | -2% | 28µM* | 0% | -19 | -21 | -1%
Cc1cc(C)cc(NC(=O)NCc2noc3ccccc23)c1 | x | 24% | x | x | x | 6%
CCN(CC(=O)Nc1ccc(NC(C)=O)cc1)Cc1c(O)ccc2cc(Br)ccc12 | 13% | 6.3µM* | 4% | 6 | 1 | 0%[57.1 µM]
CSc1nnc2c(n1)OC(C)=Nc1ccccc1-2 | 2% | 14% | -2% | -66* | -22 | -3%[57.1 µM]
Cc1c(S(=O)(=O)c2ccccn2)c(N)n(Cc2ccccc2Cl)c1C | x | u | 13% | -1 | -9 | 8%[57.1 µM]
CCOC(=O)c1cc(C#N)c(SC(C(=O)N2CCCCC2)c2ccccc2)nc1C (stereo not given) | x | u | x | x | x | -7%
Cc1ccc(CS(=O)(=O)c2ncc(Cl)c(C(=O)Nc3ccc(OC(F)F)cc3)n2)cc1 | 2% | 28µM* | 4% | -11 | 6 | 0%
O=C(N/N=C/c1cc(Br)c(O)c(Br)c1O)c1ccc2c(c1)OCCO2 | -3% | 12% | 0% | -85* | -97* | -10%
COC(=O)N/N=C\C=C\c1ccc2c(c1)OCO2 | 2% | 0% | -11% | 7 | -5 | -2%
O=C1C(Cl)=C(N2CCC(C(=O)O)CC2)C(=O)c2ccccc21 | u | 1.1µM* | 5% | -19 | 1 | -1%
CN(C)CCNc1nc(-c2ccco2)c2c(c1C#N)CC(C)(C)OC2 | 10% | u | -1% | 3 | 12 | 50%
CC1(C)c2ccccc2N2CCC(=O)NC21/C=C/c1ccco1 (stereo not given) | 1% | 40µM* | 22% | -11 | -1 | -3%
Cc1cccc(Cn2c(CN3CCCC(C)C3)nc3c2c(=O)n(C)c(=O)n3C)c1 (stereo not given) | x | 7% | x | x | x | 0%
COc1ccc(NC(=O)c2nc(S(=O)(=O)Cc3ccc(C)cc3)ncc2Cl)cc1 | x | 2.5µM* | x | x | x | 6%
CN(CC(=O)Nc1cccc(Cl)c1)S(=O)(=O)c1ccc2[nH]c3c(c2c1)CCCC3 | x | 4% | x | x | x | -2%
COc1ccc(/C=C2\C(=O)ON=C2c2ccccc2)cc1 | -6% | 14µM* | 9% | 0 | -1 | -7%
CC1=NCCN1S(=O)(=O)c1ccccc1[N+](=O)[O-] | -1% | -2% | 10% | -93* | x | -4%
CCOC(=O)Cn1c(=O)oc2cc(S(=O)(=O)N3CCN(c4cccc(C)c4C)CC3)ccc21 | x | 17% | x | x | x | 0%
